PubChem BioAssay AID1851 (National Center for Advancing Translational Sciences (NCATS), 2009)
In all, about 16,000 compounds went through this assay and about 4,000 (25%) were called active. Roughly 26% stayed inconclusive and do not appear here. The list is a sample of the results. Unmarked numbers belong to inactive results. The call rests on the fitted dose curve; in most records, active means well fitted curve in the direction sought with a large enough effect; inconclusive means small, poorly fitted or top-dose-only effect, or effect the other way; inactive means no such curve, though single readings can be large or run the other way.
On the % scale 0 is the no-effect control and ±100 the full control effect.

Each molecule was assayed against Cytochrome P450 2C9 (Homo sapiens) (UniProt P11712) (assay: Cytochrome panel assay with activity outcomes). Details: recombinant CYP, pro-luciferin dealkylation, luminescence, p450-cyp2c9; series mostly up to 57.1 µM.
Chain of Cytochrome P450 2C9 (Homo sapiens) (P11712 whole entry, looked up): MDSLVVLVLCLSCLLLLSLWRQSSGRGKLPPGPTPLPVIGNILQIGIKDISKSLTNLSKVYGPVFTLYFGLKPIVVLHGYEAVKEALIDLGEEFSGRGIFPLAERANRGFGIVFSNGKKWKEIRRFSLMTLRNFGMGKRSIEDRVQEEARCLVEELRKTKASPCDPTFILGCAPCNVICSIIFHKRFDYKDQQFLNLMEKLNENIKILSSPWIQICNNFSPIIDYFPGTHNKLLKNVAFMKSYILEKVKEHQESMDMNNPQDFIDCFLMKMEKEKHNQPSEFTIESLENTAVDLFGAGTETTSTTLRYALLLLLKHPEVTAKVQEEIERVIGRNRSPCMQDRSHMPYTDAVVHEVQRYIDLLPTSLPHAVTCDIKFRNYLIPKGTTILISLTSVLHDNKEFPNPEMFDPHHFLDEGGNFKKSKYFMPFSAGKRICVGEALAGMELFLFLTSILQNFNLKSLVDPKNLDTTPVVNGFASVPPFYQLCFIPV
Work on CCCNC(=O)OC[C@@H]1O[C@H](CCON=C(C)C)C=C[C@@H]1Oc1ccc(OC)cc1 yielded an activity, negative = inhibition of 2.96% [at 11.4 µM]. Cc1cnc(CNc2ccnc(-c3ccccc3Cl)n2)cn1 gave an activity, negative = inhibition of 7.84% [at 2.29 µM]. NC(N)=NC[C@@H]1CCCCCCN1 was tested, and the activity, negative = inhibition was 3.41% [at 11.4 µM]. Cc1cc(C(F)F)n2nc(C(=O)Nc3sc4c(c3C#N)CCC(C)C4)nc2n1 (centres undefined) was tested, and the AC50 was “inactive”. CCOCC(=O)Nc1cc(C(=O)Nc2cccc(C)c2C)ccc1Cl was tested, and the AC50 was “inactive”. With Cc1noc(C)c1C(=O)N1CCC2(CCCN(c3ccncc3)C2)CC1 the AC50 was “inactive”. CS(=O)(=O)N1CCN(c2ccc(C(=O)NC3C4CC5CC(C4)CC3C5)cc2[N+](=O)[O-])CC1 (centres undefined) was tested, and the AC50 was 12.6 µM (active). For O=S(=O)(Nc1nc(-c2sccc2Cl)cs1)c1cc(Cl)ccc1Cl, the AC50 was 0.631 µM (active). COc1cc2nc(N(C)CCCNC(=O)[C@@H]3CCCO3)nc(N)c2cc1OC was tested, and the AC50 was “inactive”. With CCCCn1c(=N)n(CC(=O)c2ccco2)c2ccccc21 the AC50 was “inactive”. In the case of CCOC(=O)c1cnn(CCOC(=O)C(C)(C)C)c1NC(=O)C(C)(C)C, the AC50 is reported as “inactive”. With Cc1ccc(C2Nc3ccccc3C(=O)N2Cc2ccco2)cc1 (centres undefined) the AC50 was 3.16 µM (active). CCCCC[C@H](CC(=O)NO)C(=O)N[C@@H](C(=O)N1CCC[C@H]1CO)C(C)C was tested, and the AC50 was “inactive”. In the case of N#CC(c1ccc(Cl)cc1)c1nc2ccccc2nc1C(F)(F)F (centres undefined), the AC50 is reported as 1.41 µM (active). In the case of CC(=O)N(/N=C1\Sc2ccccc2C1=O)c1ccccc1C, the AC50 is reported as 14.1 µM (active). In the case of C=CCn1c(SCc2ccccc2)nc2scc(-c3ccc(C)o3)c2c1=O, the AC50 is reported as “inactive”. With CC1Cc2ccccc2N1Cc1nc2cc(C(F)(F)F)ccc2c(=O)[nH]1 (centres undefined) the AC50 was 5.01 µM (active). With N.N.O=C(O)C1(C(=O)O)CCC1.[Pt] the AC50 was 3.98 µM (active). For O=c1c(-c2ccccc2)nc2cnc(N3CCOCC3)nc2n1C1CC1, the AC50 was 10 µM (active). In the case of COc1ccccc1NC(=O)CCc1c(C)[nH]c(=O)c(C#N)c1C, the AC50 is reported as “inactive”. With Cc1ccc(C(=O)NNC(=O)C2CCCN(c3ncccn3)C2)cc1 (centres undefined) the AC50 was “inactive”. For N[C@@H]1[C@@H]2[C@@H]3C[C@H]4N(CC[C@@]14C(=O)C(=O)O)CC3=CCO[C@@H]2CC(=O)O, the activity, negative = inhibition was 5.63% [at 11.4 µM]. With NC[C@@H]1O[C@H](O[C@@H]2[C@H](O[C@@H]3O[C@H](CO)[C@@H](COC[C@H]4O[C@@H](CN)[C@@H](O)[C@@H](O)[C@@H]4N)[C@@H]3O)[C@@H](O)[C@@H](N)C[C@H]2N)[C@@H](N)[C@H](O)[C@@H]1O the AC50 was “inactive”. With COc1ccc(-c2nc3cnc(Oc4cccc(Cl)c4)nc3n(C[C@H]3CCCO3)c2=O)cc1 the AC50 was 5.01 µM (active).
